From PubChem BioAssay (NCATS)
Activity calls are given as the source filed them. No rule for the calls is given here.

Columns and labels:
[1] = Immunotoxin (HA22) sensitization/mitigation study. Vehicle arm (PBS) (AID 1159510)
[2] = Immunotoxin (SS1P) sensitization/mitigation study. Vehicle arm (DMEM) (AID 1159513)
Potency is read from the fitted curve at half-maximal effect.

SMILES | Potency [1] | Potency [2]
O=C(O)CCc1ccc(NCc2cccc(Oc3ccccc3)c2)cc1 | inactive | inactive
O=C(Nc1cccc(Cl)c1)Nc1ncc(CCNc2ncnc3ccsc23)s1 | 29600 nM (active) | –
NC(=O)c1c(OCc2c(F)cc(Br)cc2F)nsc1NC(=O)NCCCCN1CCCC1 | 23500 nM (active) | –
C#Cc1cccc(Nc2ncnc3cc(OC)c(OCCCCCCC(=O)NO)cc23)c1 | 132 nM (active) | 526 nM (active)
CCCCN1CCC(CNC(=O)c2c3n(c4ccccc24)CCCO3)CC1 | inactive | inactive
CC=C1NC(=O)[C@H]2CSSCCC=C[C@H](CC(=O)N[C@H](C(C)C)C(=O)N2)OC(=O)[C@H](C(C)C)NC1=O | 1.7 nM (active) | 1.9 nM (active)
COC(=O)[C@]12CCC(C)(C)C[C@@H]1[C@@H]1C(=O)C=C3[C@@]4(C)C=C(C#N)C(=O)C(C)(C)[C@@H]4CC[C@@]3(C)[C@]1(C)CC2 | 526 nM (active) | 833 nM (active)
CCc1cncnc1N1CCN(Cc2nc3ccc(C(F)(F)F)cc3[nH]2)CC1 | 7430 nM (active) | –
Fc1cc(-c2cccc3ncc(-c4cnn(C5CCNCC5)c4)nc23)cc(F)c1CN1CCOCC1 | 23500 nM (active) | 23500 nM (active)
CCCCc1nc2cc(C=CC(=O)NO)ccc2n1CCN(CC)CC | 118 nM (active) | 264 nM (active)
Cc1ccc(S(=O)(=O)Nc2cc(Cl)ccc2C(=O)Nc2nc(-c3ccccc3)cs2)cc1 | 5900 nM (active) | 2090 nM (active)
OCCn1cc(-c2ccc3c(c2)CCC3=NO)c(-c2ccncc2)n1 | inactive | inactive
Fc1ccc(Cl)cc1-c1nc(Nc2ccncc2)c2nccnc2n1 | inactive | inactive
CS(=O)(=O)c1ccc(C(=O)Nc2ccc(Cl)c(-c3ccccn3)c2)c(Cl)c1 | inactive | inactive
CC(NC(=O)Cc1cc(F)cc(F)c1)C(=O)NC(C(=O)OC(C)(C)C)c1ccccc1 (stereo not drawn) | inactive | inactive
O=C(O)c1ccc2cc(-c3ccc(O)c(C45CC6CC(CC(C6)C4)C5)c3)ccc2c1 | 93.5 nM (active) | 18700 nM (active)
Cc1cccc(C#Cc2ccccc2)n1 | inactive | inactive

SMILES | Potency [1] | Potency [2]
Cc1nnc(C(C)C)n1C1CC2CCC(C1)N2CC[C@H](NC(=O)C1CCC(F)(F)CC1)c1ccccc1 (stereo partly drawn) | inactive | inactive
CO[C@@H]1[C@H](N(C)C(=O)c2ccccc2)C[C@H]2O[C@]1(C)n1c3ccccc3c3c4c(c5c6ccccc6n2c5c31)C(=O)NC4 | 469 nM (active) | 1050 nM (active)
N#Cc1ccc(NC(=O)Nc2ccccc2Br)c2n[nH]nc12 | 26400 nM (active) | inactive
c1ccc2c(-c3cnn4cc(-c5ccc(N6CCNCC6)cc5)cnc34)ccnc2c1 | 14800 nM (active) | 18700 nM (active)
CCN(CC)CCOc1ccc(Nc2ncc3cc(-c4c(Cl)cccc4Cl)c(=O)n(C)c3n2)cc1 | 1180 nM (active) | 332 nM (active)
CN(C)CCN(C)C(=O)c1ccc(NC(=O)Nc2ccc(-c3nc(N4CCOCC4)c4ccn(CC(F)(F)F)c4n3)cc2)cc1 | 1480 nM (active) | 26.4 nM (active)
COc1cc2c(cc1OC)CN(CCc1ccc(NC(=O)c3cccc4c(=O)c5cccc(OC)c5[nH]c34)cc1)CC2 | 18700 nM (active) | inactive
COc1cc2c(cc1O)CC[C@@H]1[C@@H]2CC[C@]2(C)[C@@H](O)CC[C@@H]12 | 418 nM (active) | 833 nM (active)
O=C1C(CCC(O)c2ccc(F)cc2)C(c2ccc(O)cc2)N1c1ccc(F)cc1 (stereo not drawn) | inactive | inactive
O=C(NOC[C@H](O)CO)c1ccc(F)c(F)c1Nc1ccc(I)cc1F | inactive | inactive
CCOc1cc(C=C2C(=O)N(c3ccccc3)N=C2C)cc(Cl)c1OCC(=O)OC | 18700 nM (active) | inactive
COc1ccc2c3n(c(=NC(=O)c4cccnc4)nc2c1OC)CCN3 | 11800 nM (active) | 3720 nM (active)
Nc1cccc(S(=O)(=O)N2CCCN(S(=O)(=O)c3ccc4c(c3)OCCO4)CC2)c1 | inactive | inactive
Cc1cc(-c2ccc(CC(=O)Nc3ccc(-c4cccnc4)cc3)cc2)ccn1 | 18700 nM (active) | 18700 nM (active)
c1ccc(-c2nn3c(c2-c2ccnc4cc(OCCN5CCOCC5)ccc24)CCC3)nc1 | 26400 nM (active) | inactive
CCOc1cc2ncc(C#N)c(Nc3ccc(OCc4ccccn4)c(Cl)c3)c2cc1NC(=O)/C=C/CN(C)C | 4690 nM (active) | 935 nM (active)
